Assay [1] in a line: Confirmation and Secondary Assay for Modulators of Hemoglobin Beta Chain Splicing at IVS2 654 locus (AID 910). Further: % of control where 0% means no effect. Put shortly: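 HeLa cells stably carrying EGFP interrupted by mutant beta-globin IVS2-654 intron (CMV-driven) were treated with compound for 2 days at 37C; corrected splicing was scored as total peak GFP intensity per well (488 nm excitation, 500-520 nm emission).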

Assay [2] in a line: Confirmation and Secondary Assay for Modulators of Hemoglobin Beta Chain Splicing at IVS2 705 locus (AID 930).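 Further: HeLa cells stably expressing the EGFP-705 splicing reporter; GFP fluorescence per well restored by corrected splicing of the IVS2-705 intron in EGFP; % of control where 0% means no effect.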 A digest of the protocol:
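HeLa cells stably carrying EGFP interrupted by mutant beta-globin intron 2 (IVS2-705) treated 2 days at 37C with compound; 500 nM antisense PNA as control. Correct splicing read as total peak GFP intensity per well by laser-scanning cytometry.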

Assay [3] in a line: qHTS Assay for Lipid Storage Modulators (AID 1519; calls by dose curve; on activity change, negative = inhibition: on the % scale 0 is the no-effect control and ±100 the full control effect). As to conditions: Drosophila S3 cells, BODIPY lipid droplet/cell ratio, laser cytometry, cells loaded with oleic acid. Put shortly:
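Cells seeded at 5,000 per well were treated with compounds over a concentration series and loaded with oleic acid (400 uM, as added). Lipid droplet fluorescence (488 nm excitation, 500-530 nm channel) was read by laser-scanning cytometry and normalized to 20 uM Triacsin C.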

Assay [4] addresses Furin (Homo sapiens) (UniProt P09958). Description: Furin counterscreen qHTS for Zika virus inhibitors (AID 1347149).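 Further: purified recombinant full-length human furin enzyme at 5 nM; fluorescence gain from furin cutting a BOC-RVRR-AMC peptide substrate over 15 min; top concentration of the series differs between compounds; plate controls were no-inhibitor control for no effect and no-enzyme control for full effect; nearly all actives have a fitted effect of over 70% in size.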 Put shortly: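 Counterscreen measures cleavage of 2 microM BOC-RVRR-AMC, below its ~15 microM Km, by 5 nM full-length human furin at pH 7.0 after a 15-min compound preincubation. Inhibition derives from the 15-min fluorescence increase at 37C.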
Assay [5] in a line: Confirmatory screen GU Rhodamine qHTS for Zika virus inhibitors qHTS (AID 1347157). Further: potency means the concentration at half of the fitted maximal effect; nearly all actives have a fitted effect of over 70% in size. A digest of the protocol:
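Percent inhibition derives from the 15-min fluorescence change (ex 480, em 540 nm), normalized to no-enzyme and no-inhibitor wells. Reactions contained 25 nM NS2B-NS3 complex and 1.5 microM substrate in 10 mM Tris-HCl pH 8.0.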

Assay [6] is described as follows: ZIKV-mCherry secondary qHTS for Zika virus inhibitors (AID 1347158). Further: top concentration of the series differs between compounds. A digest of the protocol:
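Compounds were tested in Vero monkey kidney cells infected with recombinant mCherry-expressing Zika virus at MOI 1 for 48-72 h at 37 °C. Fixed cells were nuclear-stained and imaged, and infection rate was taken as the fraction of mCherry-positive cells.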

The subject of assay [7] is Zika virus NS2B-NS3 protease (linked construct). Briefly: Primary screen NINDS Rhodamine qHTS for Zika virus inhibitors (AID 1347160). Further: potency means the concentration at half of the fitted maximal effect; nearly all actives have a fitted effect of over 55% in size. Put shortly:
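Each compound, titrated, sat 15 min with 25 nM linked protease before 1.5 microM Rhodamine110 substrate went in. Fluorescence gain over the next 15 min, in pH 8.0 Tris with Tween 20, gave Hill-fitted curves.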

Assay [8] in a line: Confirmatory screen NINDS Rhodamine qHTS for Zika virus inhibitors (AID 1347161). Further: potency means the concentration at half of the fitted maximal effect; nearly all actives have a fitted effect of over 60% in size. A digest of the protocol: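 In 10 mM Tris-HCl pH 8.0 containing 0.01% Tween 20, linked NS2B-NS3 protease (25 nM final) is exposed to test compounds for 15 min. Cleavage of 1.5 microM Rhodamine110 substrate is tracked by fluorescence over 15 min.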
Assay [9] relates to Zika virus NS2B-NS3 protease (linked). Description: 384 well plate NINDS AMC confirmatory qHTS for Zika virus inhibitors (AID 1347163). Further: potency means the concentration at half of the fitted maximal effect; nearly all actives have a fitted effect of over 50% in size. Put shortly: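 Fluorescence at 355/460 nm was read after 25 minutes of cleavage of 30 microM Ac-VKTGKR-AMC at room temperature, in the dark. Before substrate addition, compounds (up to 1 mM final) sat ~15 minutes with 5, 30 or 60 nM linked protease. Signals were normalized to no-enzyme and no-inhibitor wells.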

The test system of assay [10] is Zika virus NS2B-NS3 protease (linked construct). Briefly: 384 well plate NINDS Rhodamine confirmatory qHTS for Zika virus inhibitors (AID 1347164).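 Further: fluorescence from protease cleavage of Ac-LKRR-rhodamine 110 substrate; potency means the concentration at half of the fitted maximal effect; nearly all actives have a fitted effect of over 65% in size.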 A digest of the protocol: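 Linked protease at a final 5 nM, 30 nM or 60 nM was preincubated ~15 min with compounds, then given 10 microM Ac-LKRR-Rhodamine 110. Fluorescence (ex 485/em 538 nm) after 25 min in the dark at room temperature.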

The nature of assay [11]: OV-KATE Cancer Cell Toxicity qHTS against the NCATS CANVASS Library (AID 1347345). Further: on the % scale 0 is the no-effect control and ±100 the full control effect. A digest of the protocol:
(§1)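 1000 cells/well seeded and rested 4 h at 37 °C before pin transfer of compounds in an 11-pnt series. Exposure 72 h at 37 °C/5% CO2; viability by CellTiter-Glo luminescence after 15 min at room temperature.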

Assay [12] is described as follows: HPAF-II Cancer Cell Toxicity qHTS against the NCATS CANVASS Library (AID 1347346). Further: on the % scale 0 is the no-effect control and ±100 the full control effect; nearly all actives have a fitted effect of over 55% in size. Put shortly: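 First, HPAF-II cells are plated (1000 cells/well) and held 4 h at 37 degrees C. Next, compounds are pin-transferred as an 11-point series. After 72 h, CellTiter-Glo is added and luminescence measured.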
Assay [13] can be described thus: Panc-1005 Cancer Cell Toxicity qHTS against the NCATS CANVASS Library (AID 1347349). Further: potency means the concentration at half of the fitted maximal effect; nearly all actives have a fitted effect of over 60% in size. Put shortly: as §1
Assay [14] is described as follows: A2780 Cisplatin Sensitive Ovarian Cancer Cell Toxicity qHTS against the NCATS CANVASS Library (AID 1347353). Further: on the % scale 0 is the no-effect control and ±100 the full control effect; nearly all actives have a fitted effect of over 60% in size. Put shortly: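 Cells are plated at 750 per well and rest for 4 hours. Compounds are added across eleven concentrations, and incubated 72 hours before ATP is quantified by luminescence.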
Assay [15] is described as follows: UWB1.289-WTBRCA1 Cancer Cell Toxicity qHTS against the NCATS CANVASS Library (AID 1347354). Further: on the % scale 0 is the no-effect control and ±100 the full control effect. A digest of the protocol:
(§2)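 First, 1000 cells go into each well and rest for 4 hours. Next, an 11-point dilution range is pinned in. Plates then incubate 72 hours before CellTiter-Glo addition and luminescence reading.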

A short description of assay [16]: HEK-293 Cancer Cell Toxicity qHTS against the NCATS CANVASS Library (AID 1347355). Further: on the % scale 0 is the no-effect control and ±100 the full control effect; nearly all actives have a fitted effect of over 65% in size. A digest of the protocol:
as §2

Assay [17] in a line: HPAF-II 24hr Apoptosis Induction qHTS against the NCATS CANVASS Library (AID 1347356). Further: 0% is about no effect. A digest of the protocol:
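Cells seeded at 500 per well, then compounds pin-transferred in an 11-point concentration series. After 24 hours at 37 degrees C, Caspase-Glo 3/7 was added and luminescence measured following 15 min at room temperature.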

The nature of assay [18]: HPAF-II 12hr Apoptosis Induction qHTS against the NCATS CANVASS Library (AID 1347358). Further: 0% is about no effect. Put shortly:
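Cells plated at 500 per well are dosed with compound and incubated 12 hours at 37 degrees C. Caspase-Glo 3/7 reagent is added and, after 15 min at room temperature, luminescence proportional to caspase activity is measured.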

A short description of assay [19]: HEK293 24hr Apoptosis Induction qHTS against the NCATS CANVASS Library (AID 1347359). Further: 0% is about no effect. Put shortly:
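HEK293 cells (500/well, DMEM + 10% FBS) were exposed to compounds in an 11-point series for 24 hours at 37 degrees C, then caspase-3/7 activity was read by Caspase-Glo DEVD luciferase luminescence after 15 min.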

Assay [20] is described as follows: HPAF-II 18hr Apoptosis Induction qHTS against the NCATS CANVASS Library (AID 1347360). Further: 0% is about no effect. Put shortly: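 HPAF-II cells (500/well, DMEM + 10% FBS) were exposed to compounds for 18 hours at 37 degrees C. Caspase-3/7 activity was then read by Caspase-Glo 3/7 luminescence after 15 min at room temperature.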

Experimental findings from PubChem BioAssay (NCATS) are described below.

Each structure is given as a SMILES string. Inconclusive results are not listed. Active and inactive are the calls of the source. Unless noted, the call rests on the fitted dose curve; in most records, active means well fitted curve in the direction sought with a large enough effect; inconclusive means small, poorly fitted or top-dose-only effect, or another doubt; inactive means no such curve, though single readings can be large; an effect the other way counts as inactive or inconclusive.

Sequence of Furin (Homo sapiens) (P09958 whole entry, looked up): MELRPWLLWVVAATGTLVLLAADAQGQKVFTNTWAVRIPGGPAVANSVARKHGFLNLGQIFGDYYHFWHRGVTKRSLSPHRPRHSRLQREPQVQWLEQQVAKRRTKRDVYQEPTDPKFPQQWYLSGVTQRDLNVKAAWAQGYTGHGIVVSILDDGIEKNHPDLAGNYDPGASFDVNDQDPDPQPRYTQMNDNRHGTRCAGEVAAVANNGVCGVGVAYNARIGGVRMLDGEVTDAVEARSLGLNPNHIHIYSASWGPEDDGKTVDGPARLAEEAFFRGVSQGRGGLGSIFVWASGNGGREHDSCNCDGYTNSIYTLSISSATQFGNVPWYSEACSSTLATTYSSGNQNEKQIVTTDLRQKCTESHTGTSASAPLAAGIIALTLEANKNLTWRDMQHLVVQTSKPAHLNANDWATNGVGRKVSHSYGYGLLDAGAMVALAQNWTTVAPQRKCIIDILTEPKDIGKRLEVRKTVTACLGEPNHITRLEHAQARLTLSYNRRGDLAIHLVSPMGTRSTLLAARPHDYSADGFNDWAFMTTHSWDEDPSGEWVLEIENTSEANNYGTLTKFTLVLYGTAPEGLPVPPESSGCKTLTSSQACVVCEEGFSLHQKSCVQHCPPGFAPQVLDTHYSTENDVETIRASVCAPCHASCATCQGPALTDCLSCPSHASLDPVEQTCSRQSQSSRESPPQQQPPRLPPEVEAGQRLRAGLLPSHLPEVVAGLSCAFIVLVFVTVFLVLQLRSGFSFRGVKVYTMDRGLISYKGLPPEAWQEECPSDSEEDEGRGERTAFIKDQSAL

On to `O=C(OC1Cc2c(O)cc(O)cc2OC1c1cc(O)c(O)c(O)c1)c1cc(O)c(O)c(O)c1` (configuration not stated), for which the outcome in assay [1], in assay [2] and in assay [17] was inactive. Moreover, the activity change, negative = inhibition in assay [3] (at 57.5 µM (top of the series)) was 7.9% (inactive). The max response in assay [3] (measured here: cell count channel max response) is 1.63%; in assay [3] (measured here: lipid channel max response), 13.6%. The Potency result in assay [4], in [6], in assay [11], in [12], in assay [14] and in assay [15] was “inactive” throughout. In addition, the Potency entry in [16], in assay [18], in assay [19] and in assay [20] was “inactive” in each case. For the same compound, the Potency in assay [5] was 7.94 µM (active); in [7], 1.56 µM (active); in [8] it was 7.94 µM (active); in [9], 15.8 µM (active); in assay [10], 89.1 µM (active); in assay [13] it was 18.8 µM (active).
